# From publication PMC7862700, “An all-to-all approach to the identification of sequence-specific readers for epigenetic DNA modifications on cytosine”
# Assays:
# Experiment in all cases: DAPPL (digital affinity profiling via proximity ligation, sequencing); 10 mM Tris-HCl pH 7.5, 50 mM NaCl, 1 mM DTT, 4% glycerol, room temperature, 30 min; GST-TFs on glutathione beads, 16-mer random dsDNA library, 0.1% formaldehyde crosslink after washing; high values mean tight binding
# Details in all cases: protein: recombinant; tags: N-terminal GST; dsDNA, one strand shown
# ELK1 = target: T1, ELK1 (Homo sapiens, UniProt P19419 1-428)
# T1 sequence: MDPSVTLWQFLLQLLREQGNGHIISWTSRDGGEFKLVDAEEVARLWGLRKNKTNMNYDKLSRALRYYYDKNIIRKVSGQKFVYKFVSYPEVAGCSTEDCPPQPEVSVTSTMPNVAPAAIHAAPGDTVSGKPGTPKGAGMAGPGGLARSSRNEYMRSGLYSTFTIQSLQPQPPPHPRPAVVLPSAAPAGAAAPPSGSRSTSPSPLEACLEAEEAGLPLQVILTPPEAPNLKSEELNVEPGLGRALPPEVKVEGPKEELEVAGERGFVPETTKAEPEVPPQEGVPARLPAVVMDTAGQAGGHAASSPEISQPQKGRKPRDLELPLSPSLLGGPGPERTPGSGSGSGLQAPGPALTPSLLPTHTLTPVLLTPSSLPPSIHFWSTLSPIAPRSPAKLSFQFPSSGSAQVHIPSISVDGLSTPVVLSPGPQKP
# In short: (§1)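 Binding signal is each hexamer's read frequency for a factor divided by its frequency in the tag-only sample. The factors were GST-fused human transcription factors from yeast, captured on glutathione beads, DNA-barcoded and pooled with that sample. Pools were incubated with 200 nmole of a random double-stranded 16-mer DNA library in Tris/NaCl/DTT/glycerol buffer at room temperature for 30 min, then washed, crosslinked with 0.1% formaldehyde, proximity-ligated with BsaI/T4 ligase (1 h, 37 °C), PCR-amplified and sequenced on an Illumina NextSeq500.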
# GABPA = target: T2, GABPA (Homo sapiens, UniProt Q06546 1-454)
# T2 sequence: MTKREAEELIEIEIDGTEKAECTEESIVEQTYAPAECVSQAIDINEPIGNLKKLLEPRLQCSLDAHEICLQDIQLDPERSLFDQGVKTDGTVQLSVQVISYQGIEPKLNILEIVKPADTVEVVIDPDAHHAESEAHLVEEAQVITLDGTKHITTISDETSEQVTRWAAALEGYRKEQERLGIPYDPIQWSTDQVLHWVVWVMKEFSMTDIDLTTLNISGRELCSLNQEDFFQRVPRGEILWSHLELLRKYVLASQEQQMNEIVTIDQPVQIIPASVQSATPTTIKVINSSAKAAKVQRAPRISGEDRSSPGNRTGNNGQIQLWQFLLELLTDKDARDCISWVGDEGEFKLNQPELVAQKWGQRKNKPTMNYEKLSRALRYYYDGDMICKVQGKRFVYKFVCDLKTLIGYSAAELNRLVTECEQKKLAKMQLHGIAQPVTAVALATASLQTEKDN
# In short: as §1
# ELF1 = ELF1 (Homo sapiens, UniProt P32519 1-619)
# ELF1, sequence (P32519 whole entry): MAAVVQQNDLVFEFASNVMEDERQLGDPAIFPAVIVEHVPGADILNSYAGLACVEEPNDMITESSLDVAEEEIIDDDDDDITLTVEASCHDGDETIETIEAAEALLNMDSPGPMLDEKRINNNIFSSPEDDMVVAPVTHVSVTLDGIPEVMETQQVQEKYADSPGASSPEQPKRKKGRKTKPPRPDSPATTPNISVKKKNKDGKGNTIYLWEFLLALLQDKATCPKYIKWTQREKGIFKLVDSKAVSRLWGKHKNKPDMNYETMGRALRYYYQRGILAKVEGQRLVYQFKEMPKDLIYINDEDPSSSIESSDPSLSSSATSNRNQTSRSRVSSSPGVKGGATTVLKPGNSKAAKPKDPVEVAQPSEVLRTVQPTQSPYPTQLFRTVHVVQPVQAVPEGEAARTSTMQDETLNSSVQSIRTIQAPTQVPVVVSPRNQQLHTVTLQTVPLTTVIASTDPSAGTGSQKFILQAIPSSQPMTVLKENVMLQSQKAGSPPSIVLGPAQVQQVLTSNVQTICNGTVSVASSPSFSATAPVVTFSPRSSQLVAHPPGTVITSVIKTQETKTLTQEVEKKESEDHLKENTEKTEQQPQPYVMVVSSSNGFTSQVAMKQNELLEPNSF
# In short: as §1
# EHF = target: T3, EHF (Homo sapiens, UniProt Q9NZC4 1-300)
# T3 sequence: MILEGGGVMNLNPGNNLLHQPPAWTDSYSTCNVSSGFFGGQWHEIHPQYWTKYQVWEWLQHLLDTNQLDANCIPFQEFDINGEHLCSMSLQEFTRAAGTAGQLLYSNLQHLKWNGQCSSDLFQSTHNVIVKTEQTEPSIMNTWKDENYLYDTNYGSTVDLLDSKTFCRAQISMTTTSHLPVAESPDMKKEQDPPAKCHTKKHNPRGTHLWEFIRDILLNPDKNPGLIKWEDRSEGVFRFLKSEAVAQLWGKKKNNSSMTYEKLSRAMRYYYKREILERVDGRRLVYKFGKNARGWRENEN
# In short: as §1
# SPIB = SPIB (Homo sapiens, UniProt Q01892 1-262)
# SPIB, sequence (Q01892 whole entry): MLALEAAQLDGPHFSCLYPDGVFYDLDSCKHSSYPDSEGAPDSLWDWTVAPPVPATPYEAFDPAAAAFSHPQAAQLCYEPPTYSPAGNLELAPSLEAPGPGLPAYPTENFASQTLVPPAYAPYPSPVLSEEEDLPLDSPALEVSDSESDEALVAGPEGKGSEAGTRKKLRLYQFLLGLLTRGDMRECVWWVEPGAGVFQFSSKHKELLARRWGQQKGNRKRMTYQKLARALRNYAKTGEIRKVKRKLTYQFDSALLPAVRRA
# In short: as §1
# FEV = target: T4, FEV (Homo sapiens, UniProt Q99581 1-238)
# T4 sequence: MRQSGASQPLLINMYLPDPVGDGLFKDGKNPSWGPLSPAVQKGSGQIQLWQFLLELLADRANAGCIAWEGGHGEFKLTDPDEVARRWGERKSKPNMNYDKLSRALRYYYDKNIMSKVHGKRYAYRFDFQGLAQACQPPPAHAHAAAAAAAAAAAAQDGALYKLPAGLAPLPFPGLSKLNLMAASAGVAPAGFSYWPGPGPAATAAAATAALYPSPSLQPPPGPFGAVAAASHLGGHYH
# In short: as §1
# ETV5 = ETV5 (Homo sapiens, UniProt P41161 1-510)
# ETV5, sequence (P41161 whole entry): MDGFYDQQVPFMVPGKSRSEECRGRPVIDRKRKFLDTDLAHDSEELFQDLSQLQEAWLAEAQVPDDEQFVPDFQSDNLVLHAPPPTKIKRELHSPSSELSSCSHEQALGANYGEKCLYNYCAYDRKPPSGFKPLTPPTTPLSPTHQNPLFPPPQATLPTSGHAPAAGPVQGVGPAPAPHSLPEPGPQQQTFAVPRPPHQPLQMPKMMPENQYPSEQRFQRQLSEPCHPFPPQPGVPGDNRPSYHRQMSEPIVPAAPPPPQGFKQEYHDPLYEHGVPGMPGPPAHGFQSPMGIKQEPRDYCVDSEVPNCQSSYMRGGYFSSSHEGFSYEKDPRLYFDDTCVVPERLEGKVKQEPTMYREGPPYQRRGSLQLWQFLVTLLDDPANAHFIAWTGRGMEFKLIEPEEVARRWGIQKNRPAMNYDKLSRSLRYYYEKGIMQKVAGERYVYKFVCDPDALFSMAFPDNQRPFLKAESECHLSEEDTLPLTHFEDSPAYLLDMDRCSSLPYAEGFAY
# In short: as §1
# ELK4 = target: T5, ELK4 (Homo sapiens, UniProt P28324-2 1-405)
# T5 sequence: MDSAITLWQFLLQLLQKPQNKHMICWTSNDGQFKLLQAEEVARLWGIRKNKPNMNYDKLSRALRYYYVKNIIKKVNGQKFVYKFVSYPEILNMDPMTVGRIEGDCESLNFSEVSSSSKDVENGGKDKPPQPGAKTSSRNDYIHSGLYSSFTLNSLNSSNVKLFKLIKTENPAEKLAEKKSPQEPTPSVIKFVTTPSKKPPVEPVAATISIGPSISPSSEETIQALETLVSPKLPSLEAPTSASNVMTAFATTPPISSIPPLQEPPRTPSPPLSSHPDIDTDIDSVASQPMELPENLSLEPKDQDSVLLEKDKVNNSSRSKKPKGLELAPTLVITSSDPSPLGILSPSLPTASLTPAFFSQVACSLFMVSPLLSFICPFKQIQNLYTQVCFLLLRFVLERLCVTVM
# In short: as §1
# ELF3 = target: T6, ELF3 (Homo sapiens, UniProt P78545 1-371)
# T6 sequence: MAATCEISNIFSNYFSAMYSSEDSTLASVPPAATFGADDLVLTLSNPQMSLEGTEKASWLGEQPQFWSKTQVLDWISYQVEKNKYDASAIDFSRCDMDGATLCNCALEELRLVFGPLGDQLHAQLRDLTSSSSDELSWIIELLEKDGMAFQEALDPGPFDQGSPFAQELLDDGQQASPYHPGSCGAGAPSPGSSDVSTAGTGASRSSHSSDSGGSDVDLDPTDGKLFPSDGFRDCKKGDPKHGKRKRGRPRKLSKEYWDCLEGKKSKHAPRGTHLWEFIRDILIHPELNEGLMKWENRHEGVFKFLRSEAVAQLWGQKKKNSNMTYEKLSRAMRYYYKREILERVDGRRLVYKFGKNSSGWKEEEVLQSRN
# In short: as §1
# ETV1 = ETV1 (Homo sapiens, UniProt P50549 1-477)
# ETV1, sequence (P50549 whole entry): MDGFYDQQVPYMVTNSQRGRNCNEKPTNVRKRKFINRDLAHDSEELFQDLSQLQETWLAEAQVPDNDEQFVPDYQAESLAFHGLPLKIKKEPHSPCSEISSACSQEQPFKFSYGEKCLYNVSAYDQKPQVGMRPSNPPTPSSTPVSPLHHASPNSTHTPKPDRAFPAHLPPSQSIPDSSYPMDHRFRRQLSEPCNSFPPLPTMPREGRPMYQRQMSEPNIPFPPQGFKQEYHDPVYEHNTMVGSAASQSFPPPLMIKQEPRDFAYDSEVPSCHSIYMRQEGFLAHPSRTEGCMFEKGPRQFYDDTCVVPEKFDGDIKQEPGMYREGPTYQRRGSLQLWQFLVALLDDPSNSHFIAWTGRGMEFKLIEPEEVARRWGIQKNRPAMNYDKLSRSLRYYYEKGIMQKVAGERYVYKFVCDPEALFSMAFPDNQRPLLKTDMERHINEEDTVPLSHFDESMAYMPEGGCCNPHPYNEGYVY
# In short: as §1
# SPDEF = target: T7, SPDEF (Homo sapiens, UniProt O95238 1-335)
# T7 sequence: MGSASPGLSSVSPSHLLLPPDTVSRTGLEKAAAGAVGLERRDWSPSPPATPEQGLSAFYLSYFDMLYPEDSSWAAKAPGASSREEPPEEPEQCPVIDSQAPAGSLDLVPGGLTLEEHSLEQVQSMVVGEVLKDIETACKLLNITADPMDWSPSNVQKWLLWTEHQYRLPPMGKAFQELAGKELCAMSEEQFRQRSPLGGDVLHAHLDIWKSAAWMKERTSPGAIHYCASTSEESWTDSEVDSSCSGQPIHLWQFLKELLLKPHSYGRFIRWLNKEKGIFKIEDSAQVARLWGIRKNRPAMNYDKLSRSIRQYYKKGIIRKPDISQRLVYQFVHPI
# In short: as §1
# ETV7 = target: T8, ETV7 (Homo sapiens, UniProt Q9Y603 1-341)
# T8 sequence: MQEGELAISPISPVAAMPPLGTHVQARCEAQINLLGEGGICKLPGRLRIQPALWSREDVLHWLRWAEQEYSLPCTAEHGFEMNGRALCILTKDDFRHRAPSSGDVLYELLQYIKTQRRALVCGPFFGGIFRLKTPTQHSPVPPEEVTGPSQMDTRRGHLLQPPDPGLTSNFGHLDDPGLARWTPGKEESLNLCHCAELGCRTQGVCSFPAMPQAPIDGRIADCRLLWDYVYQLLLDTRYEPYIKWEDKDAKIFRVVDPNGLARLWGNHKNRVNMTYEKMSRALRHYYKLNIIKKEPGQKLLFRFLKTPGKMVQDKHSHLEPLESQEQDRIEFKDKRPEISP
# In short: as §1
# ETV3 = target: T9, ETV3 (Homo sapiens, UniProt P41162-2 1-143)
# T9 sequence: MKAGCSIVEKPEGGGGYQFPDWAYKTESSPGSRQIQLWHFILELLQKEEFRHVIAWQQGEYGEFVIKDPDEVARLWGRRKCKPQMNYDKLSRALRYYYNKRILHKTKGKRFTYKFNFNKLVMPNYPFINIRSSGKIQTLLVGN
# In short: as §1
# ETV6 = ETV6 (Homo sapiens, UniProt P41212 1-452)
# ETV6, sequence (P41212 whole entry): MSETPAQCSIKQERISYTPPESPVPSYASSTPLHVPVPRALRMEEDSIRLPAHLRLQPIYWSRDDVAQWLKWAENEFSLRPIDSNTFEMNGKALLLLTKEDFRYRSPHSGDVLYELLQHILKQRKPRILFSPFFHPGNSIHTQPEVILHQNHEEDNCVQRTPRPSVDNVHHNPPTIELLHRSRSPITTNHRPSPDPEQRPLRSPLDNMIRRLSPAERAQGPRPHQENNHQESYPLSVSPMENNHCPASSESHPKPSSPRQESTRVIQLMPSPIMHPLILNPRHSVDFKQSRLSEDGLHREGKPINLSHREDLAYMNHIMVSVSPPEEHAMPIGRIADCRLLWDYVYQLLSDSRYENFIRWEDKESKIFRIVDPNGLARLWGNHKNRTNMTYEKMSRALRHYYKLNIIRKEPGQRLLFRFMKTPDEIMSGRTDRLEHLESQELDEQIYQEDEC
# In short: as §1
sequence,measurement,setting,value
TCGTCC,binding signal,ELK1,"1.1 fold enrichment (6-mer frequency, TF over GST control)"
same,binding signal,GABPA,"1.05 fold enrichment (6-mer frequency, TF over GST control)"
same,binding signal,ELF1,"1.03 fold enrichment (6-mer frequency, TF over GST control)"
same,binding signal,EHF,"1 fold enrichment (6-mer frequency, TF over GST control)"
same,binding signal,SPIB,"1.06 fold enrichment (6-mer frequency, TF over GST control)"
same,binding signal,FEV,"1 fold enrichment (6-mer frequency, TF over GST control)"
same,binding signal,ETV5,"1.01 fold enrichment (6-mer frequency, TF over GST control)"
same,binding signal,ELK4,"1.15 fold enrichment (6-mer frequency, TF over GST control)"
same,binding signal,ELF3,"1.08 fold enrichment (6-mer frequency, TF over GST control)"
same,binding signal,ETV1,"1.06 fold enrichment (6-mer frequency, TF over GST control)"
same,binding signal,SPDEF,"1.08 fold enrichment (6-mer frequency, TF over GST control)"
same,binding signal,ETV7,"1.08 fold enrichment (6-mer frequency, TF over GST control)"
same,binding signal,ETV3,"1.04 fold enrichment (6-mer frequency, TF over GST control)"
same,binding signal,ETV6,"1.08 fold enrichment (6-mer frequency, TF over GST control)"
